RGS16-Gao HTS = modulators of RGS16 binding to Galphao, primary screen, biochemical, human proteins, multiplexed bead flow cytometry; Regulator of G-protein signaling 16 (Homo sapiens) + Guanine nucleotide-binding protein …; bead-based flow cytometry RGS16-Galphao binding, fluorescence; actives lie on both sides; binding response (% of control), % at 10 µM; hit rate 0.38% among 220,000; AID 1441, 2008;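 note: Galphao activated by GDP with aluminum fluoride before binding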
Target sequence (O15492 whole entry, looked up): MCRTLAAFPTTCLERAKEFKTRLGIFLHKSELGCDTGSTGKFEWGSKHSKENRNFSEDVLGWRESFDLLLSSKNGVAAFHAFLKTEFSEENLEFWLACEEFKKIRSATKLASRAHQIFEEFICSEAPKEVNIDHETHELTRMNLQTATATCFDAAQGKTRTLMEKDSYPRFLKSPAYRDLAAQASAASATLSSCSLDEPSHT
Target sequence (P09471 whole entry, looked up): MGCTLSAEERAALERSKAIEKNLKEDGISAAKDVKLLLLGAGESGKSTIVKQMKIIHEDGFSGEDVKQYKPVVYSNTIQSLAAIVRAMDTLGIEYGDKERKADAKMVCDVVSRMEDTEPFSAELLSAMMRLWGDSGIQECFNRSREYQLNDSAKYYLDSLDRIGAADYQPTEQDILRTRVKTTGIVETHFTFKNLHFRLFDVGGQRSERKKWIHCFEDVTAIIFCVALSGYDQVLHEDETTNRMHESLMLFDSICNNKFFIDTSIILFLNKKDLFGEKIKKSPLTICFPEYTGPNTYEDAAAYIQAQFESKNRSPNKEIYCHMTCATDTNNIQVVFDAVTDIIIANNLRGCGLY
RGS4-Gao reg = modulators of RGS4 binding to Galphao, primary screen, biochemical, multiplexed bead flow cytometry; Guanine nucleotide-binding protein G(o) subunit alpha (Homo sapiens), P09471; actives lie on both sides; binding response (% of control), % at 10 µM; hit rate 0.33% among 220,000; in the data active = binding response below about 49% or above about 150%; inactive = in between;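 note: fluorescent Galphao activated with aluminum fluoride binding bead-coupled RGS4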
Target sequence (P09471 whole entry, looked up): as above
RGS8-Gao reg = RGS8-Galphao binding modulators, primary screen, biochemical, multiplexed bead flow cytometry. response (percent of control binding), % at 10 µM. actives lie on both sides. AID 1423, 2008. hit rate 0.34% among 220,000; in the data active = response below about 60% or above about 140%; inactive = in between;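 note: Galphao activated as the GDP aluminium fluoride complex binding bead-coupled RGS8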
GSH fluor = compound fluorescence on glutathione beads, profiling panel, artefact control, biophysical, 488/530 nm, flow cytometry | fluorescence (KMESF) at 10 µM | hit rate 0.25% among 190,000 | GSH beads flow cytometry, compound fluorescence 488/530 nm; stronger effect = higher value; in the data active = fluorescence above about 89;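 note: glutathione beads carrying GST-tagged Bcl family fusion proteins plus one bare bead set; values are compound well signal with DMSO vehicle wells as background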
RGS7-Gao = RGS7-Galphao binding modulators, primary screen, biochemical, multiplexed bead flow cytometry; binding response (% of control), % at 10 µM; Guanine nucleotide-binding protein G(o) subunit alpha (Homo sapiens), P09471; actives lie on both sides; hit rate 0.35% among 220,000; in the data active = binding response below about 49% or above about 150%; inconclusive = no clear call, values can overlap the other calls; inactive = in between;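 note: fluorescent Galphao held in activated GDP-AlF4 state binding bead-coupled RGS7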
Avidin bead fluor = green autofluorescence of compounds with avidin beads – biophysical, 488/530 nm, flow cytometry, artefact control, profiling panel; compound fluorescence 488/530 nm; stronger effect = higher value; fluorescence (KMESF) at 10 µM; hit rate 0.38% among 220,000; in the data active = fluorescence above about 47
RGS-Gao = modulators of RGS–Galpha-o binding, primary screen, biochemical, multiplexed beads, flow cytometry, RGS4/7/8/16/19. shares compounds with RGS16-Gao HTS. multiplexed bead flow cytometry. RGS4–Galpha-o binding response, % at 10 µM. hit rate 99% among 1,600. AID 1504, 2009;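 note: fluorescently labeled Galpha-o bound to GDP with aluminium fluoride binding biotinylated RGS beads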
Biotin-avidin = disruption of biotin probe capture by avidin, counter-screen for RGS protein interaction modulators, biochemical, flow cytometry, bead-based; 1,700 tested, under 10 active; inhibition, % at 10 µM; shares compounds with RGS16-Gao HTS; streptavidin beads, fluorescein-biotin binding;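 active = inhibition above 50%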;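 note: median green fluorescence of gated singlet beads compared with DMSO control wells; 0% = DMSO wells and 100% = complete loss of bead fluorescence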
RGS8-Gao confirm = RGS8-Galphao binding modulators, confirmation, biochemical, multiplexed bead flow cytometry, single concentration; shares compounds with RGS16-Gao HTS; bead-based flow cytometry RGS8-Galphao binding, fluorescence; actives lie on both sides; binding response (% of control), % at 10 µM; hit rate 3% among 1,700; AID 1836, 2009; in the data active = binding response below about 72% or above about 130%; inactive = in between;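 note: Galphao activated as GDP AlF4 complex before binding bead RGS8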
RGS7-Gao single = RGS7-Galphao binding modulators, confirmation, biochemical, multiplexed bead flow cytometry, single concentration. shares compounds with RGS16-Gao HTS. bead-based flow cytometry RGS7-Galphao binding; actives lie on both sides. response (percent of control binding), % at 10 µM. hit rate 7.8% among 1,700. AID 1837, 2009; in the data active = response below about 75% or above about 130%; inactive = in between;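 note: fluorescent Galphao activated with GDP and aluminum fluoride binding bead-coupled RGS7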
RGS16-Gao conf = modulators of RGS16-Galphao protein binding, confirmation, biochemical, single concentration, multiplexed bead flow cytometry | bead-based flow cytometry; actives lie on both sides | response (% of control binding), % at 10 µM | shares compounds with RGS16-Gao HTS | hit rate 4% among 1,700; in the data active = response below about 74% or above about 130%; inactive = in between;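 note: Galphao activated as the GDP aluminium fluoride complex binding bead-coupled RGS16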
RGS4-Gao single = modulators of RGS4-Galphao protein binding, confirmation, biochemical, single concentration, multiplexed bead flow cytometry; actives lie on both sides; AID 1840, 2009; shares compounds with RGS16-Gao HTS; binding response (% of control), % at 10 µM; hit rate 4% among 1,700; in the data active = binding response below about 74% or above about 130%; inactive = in between
RGS19-Gao conf = regulators of RGS19-Galphao binding, confirmation, biochemical, single point, multiplexed bead flow cytometry. shares compounds with RGS16-Gao HTS. bead-based flow cytometry RGS19-Galphao binding; actives lie on both sides. hit rate 5% among 1,700. response (percent of control binding), % at 10 µM; in the data active = response below about 50% or above about 160%; inactive = in between;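 note: 100% = no compound control and 0% = blank background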
* marks the source's active call; other numbers are inactive results; i = inactive; u = inconclusive; x = no result shown; [ ] = remark or other dose. In the library only some 1.2% were active in any assay of this set; here they are far more common. Unless noted, the rule behind the calls is not given here.

SMILES | RGS16-Gao HTS | RGS4-Gao reg | RGS8-Gao reg | GSH fluor | RGS7-Gao | Avidin bead fluor | RGS-Gao | Biotin-avidin | RGS8-Gao confirm | RGS7-Gao single | RGS16-Gao conf | RGS4-Gao single | RGS19-Gao conf
CCc1c(C)c(C#N)c2nc3ccccc3n2c1NCc1ccccn1 | 101 | 100 | 102 | 27 | u | 9 | x | x | x | x | x | x | x
O=C(Nc1ccc(Cl)cc1)N1CCCC(Cn2cccc2)C1 (stereo unspecified) | 99 | 99 | 98 | x | u | 7 | x | x | x | x | x | x | x
CN1CCN(C(c2cccc(C(F)(F)F)c2)c2nnnn2Cc2ccccc2)CC1 (stereo unspecified) | 348 | 126 | 144*[activator] | 44 | 120 | 5 | 126* | 1 | 100 | 100 | 102 | 101 | 105
O=C(CCN1CCOCC1)NNC(=O)/C(=C/c1ccccc1)NC(=O)c1ccccc1 | 64 | 43* | 86 | 10 | 54 | 13 | x | 1 | 111 | 101 | 112 | 102 | 101
NC1=NC(=O)CC(C(=O)Nc2cccc3ccccc23)S1 (stereo unspecified) | 121 | 107 | 115 | 10 | 109 | 25 | x | x | x | x | x | x | x
CCOC(=O)N1CCN(C(=O)c2ccc(SC)cc2OC)CC1 | 105 | 101 | 102 | 27 | 99 | 10 | x | x | x | x | x | x | x
CC1(C)CCC(C)(C)NC(=S)N1 | 15* | 99 | 80 | 17 | 98 | 9 | 99* | -1 | 86 | 71* | 84 | 82 | 84
O=S(=O)(O)c1nc2ccccc2n1Cc1ccccc1 | 98 | 97 | 99 | 13 | 100 | 30 | x | x | x | x | x | x | x
O=C(NN=C1CCCCCC1)c1ccc(Br)o1 | 327*[activator] | 115 | 141*[activator] | 8 | 120 | 13 | 115* | -1 | 113 | 116 | 115 | 111 | 124
Cc1ccc(S(=O)(=O)NC(=O)Nc2ncc3c(n2)CC(c2ccco2)CC3=O)cc1 (stereo unspecified) | 14* | 79 | 63 | 8 | 77 | 2 | 79* | 0 | 102 | 107 | 102 | 103 | 93
Cc1ccccc1NC(=S)N(Cc1ccccc1)Cc1cccs1 | 98 | 97 | 98 | 14 | u | 11 | x | x | x | x | x | x | x
CCN1CCN(C(=S)c2ccc(OCC(=O)NCc3ccccc3)cc2)CC1 | 83 | 101 | 90 | 9 | 154*[activator] | 8 | 101* | 0 | 97 | 112 | 97 | 101 | 101
CC1CCc2c(sc(NC(=O)COC(=O)c3ccccc3NCc3ccco3)c2C#N)C1 (stereo unspecified) | -59 | -5.5* | 4.6* | 16 | -2.0* | -4 | x | -2 | 103 | 109 | 105 | 105 | 107
O=C(Cc1csc(N2CCOCC2)n1)N/N=C/c1ccc(O)c(O)c1O | 49 | 66 | 57* | 12 | u | 5 | 66* | i | 72* | 68* | 70* | 79 | 37*
O=c1[nH]c(=O)n(Cc2ccco2)c2c1C(C(F)(F)F)(C(F)(F)F)N=C(c1ccc(F)cc1)N2 | 98 | 98 | 106 | 8 | 104 | 11 | x | x | x | x | x | x | x
CCOc1ccc(NC(=S)NC(=O)c2c(Br)cnn2C)c([N+](=O)[O-])c1 | 224 | -40* | -1.6* | 12 | -20* | -2 | x | -2 | 101 | 102 | 101 | 102 | 99
Cn1c(=O)n(C)c2cc(/C=C3/SC(=O)N(CC(=O)N4CCOCC4)C3=O)ccc21 | 83 | 95 | 93 | 15 | 96 | 3 | x | x | x | x | x | x | x
Cc1c(Cl)c(C(=O)N2CCCC2)nn1C | 103 | 102 | 101 | 8 | 103 | 8 | x | x | x | x | x | x | x
CN(C)/C=C/C(=O)c1cnc(-c2ccccc2)s1 | 109 | 103 | 105 | 10 | 102 | 24 | x | x | x | x | x | x | x
O=C(/C=C/c1ccc(O)cc1)c1ccccc1 | 102 | 102 | 102 | x | u | 3 | x | x | x | x | x | x | x
COc1ccc(CNC(=O)C2CC(c3ccccc3[N+](=O)[O-])=NO2)cc1 (stereo unspecified) | 99 | 99 | 103 | 13 | 100 | 32 | x | x | x | x | x | x | x
C/C(=N/NC(=O)c1cc(-c2ccc(Br)s2)[nH]n1)c1ccco1 | 114 | 104 | 106 | 32 | 104 | 10 | x | x | x | x | x | x | x
Cc1ccc(C(=O)c2cc([N+](=O)[O-])ccc2N2CCOCC2)cc1 | 21* | 92 | 85 | 7 | 89 | 6 | 92* | 5 | 101 | 99 | 99 | 99 | 104
Cc1ccc2[nH]c(-c3ccccc3)cc(=O)c2c1 | 94 | 98 | 96 | 12 | 103 | 33 | x | x | x | x | x | x | x
Cc1ccccc1NC(=O)CN1C(=O)NC2(CCCCC2)C1=O | x | x | x | 42 | x | x | x | 0 | 95 | 98 | 94 | 94 | 90
C=CCCC(=O)Nc1nc(C)c(-c2csc(Nc3cc(OC)ccc3OC)n2)s1 | 102 | 105 | 103 | 22 | 103 | 27 | x | x | x | x | x | x | x
c1ccc(-c2ccccc2OCCCN2CCOCC2)cc1 | 95 | 99 | 98 | 23 | 103 | 24 | x | x | x | x | x | x | x
COc1ccccc1-c1c(C)nn2c(N3CCC(C)CC3)cc(C)nc12 | 11* | 17* | 22* | x | u | 0 | x | 0 | 111 | 112 | 111 | 111 | 101

Screening results: PubChem BioAssay, NMMLSC
